The text below walks through data of PubChem BioAssay (Tox21).

Structures are written as SMILES. Unmarked numbers belong to inactive results. Results filed as inconclusive are left out. Calls of active or inactive are those of the source. The call rests on the fitted dose curve; in most records, active means well fitted curve in the direction sought with a large enough effect in the repeat runs; inconclusive means weak or mixed curves; inactive means no such curve, though single readings can be large; an effect the other way counts as inactive or inconclusive.

The nature of experiment [1]: qHTS RealTime-Glo MT Cell Viability Assay in HEK293 cells - 40 hour (AID 1224874). Further: nearly all actives have a fitted effect of over 50% in size. Further: potency means the concentration at half of the fitted maximal effect. The following applies: RealTime-Glo luminescence; max response: active compounds read low. The gist of the method: (§1)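 600 cells/well were plated with the nonlytic NanoLuc/prosubstrate reagent, pre-incubated 5 h, then given 23 nL of compound in DMSO. Incubation at 37 C for 40 h, with luminescence from viable-cell-reduced substrate read repeatedly from 0 h.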

A short description of experiment [2]: A CellTox Green Cytotoxicity Assay to monitor cytotoxicity in HEK293 cells - 24 hour (AID 1224875). Further: nearly all actives have a fitted effect of over 45% in size. Further: potency means the concentration at half of the fitted maximal effect. On activity change: series mostly up to about 77 µM. The gist of the method:
(§2)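 HEK293 cells, 600/well, were preincubated 5 hours and then exposed to compounds at 37 C for up to 40 hours. A cell-impermeant cyanine dye staining dead-cell DNA was read by fluorescence at 0, 8, 16, 24, 32 and 40 h time points.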

Experiment [3] in a line: qHTS RealTime-Glo MT Cell Viability Assay in HepG2 cells - 32 hour (AID 1224877). Further: nearly all actives have a fitted effect of over 55% in size. Further: potency means the concentration at half of the fitted maximal effect. The method in brief: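 Cell number in HepG2 cultures estimated from NanoLuc luminescence generated by metabolic reduction of a prosubstrate by living cells. The homogeneous, nonlytic format allowed repeated reads at 0, 8, 16, 24, 32 and 40 h of compound exposure.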
In general terms: Quantitative high-throughput screening tests each substance at several concentrations.

A short description of experiment [4]: A CellTox Green Cytotoxicity Assay to monitor cytotoxicity in HepG2 cells - 24 hour (AID 1224878). Further: nearly all actives have a fitted effect of over 45% in size. The method in brief:
(§3)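 HepG2 cells, 600/well, preincubated 5 h with CellTox Green dye, then exposed to Tox21 compounds in DMSO at 37 C for up to 40 h. Dead-cell DNA fluorescence read at the indicated time point.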

The nature of experiment [5]: qHTS RealTime-Glo MT Cell Viability Assay in HEK293 cells - 0 hour (AID 1224880). Further: top concentration of the series differs between compounds; nearly all actives have a fitted effect of over 45% in size. The method in brief: as §1
A short description of experiment [6]: A CellTox Green Cytotoxicity Assay to monitor cytotoxicity in HepG2 cells - 0 hour (AID 1224882). Further: nearly all actives have a fitted effect of over 35% in size. The gist of the method:
as §3

The nature of experiment [7]: A CellTox Green Cytotoxicity Assay to monitor cytotoxicity in HepG2 cells - 32 hour (AID 1224883). Further: nearly all actives have a fitted effect of over 50% in size. Further: potency means the concentration at half of the fitted maximal effect. The method in brief: as §3
Experiment [8] is described as follows: A CellTox Green Cytotoxicity Assay to monitor cytotoxicity in HepG2 cells - 16 hour (AID 1224876). Further: nearly all actives have a fitted effect of over 45% in size. Further: potency means the concentration at half of the fitted maximal effect. The gist of the method:
as §3

A short description of experiment [9]: A CellTox Green Cytotoxicity Assay to monitor cytotoxicity in HepG2 cells - 40 hour (AID 1224879). Further: nearly all actives have a fitted effect of over 40% in size. Further: potency means the concentration at half of the fitted maximal effect. The method in brief: as §3
Experiment [10] in a line: A CellTox Green Cytotoxicity Assay to monitor cytotoxicity in HEK293 cells - 32 hour (AID 1224881). Further: nearly all actives have a fitted effect of over 40% in size. Further: potency means the concentration at half of the fitted maximal effect. The method in brief:
as §2
On the % scale 0 is the no-effect control and ±100 the full control effect.

With `CC(C)=NNC(N)=S`, the max response in [1] was 3.34%. Besides, the Potency entry in [2], in experiment [3], in experiment [4], in experiment [5], in [6] and in [7] was “inactive” throughout.

With `C=C[Si](C)(C)Cl`, the max response in [1] was -5.42%. In addition, in experiment [2], the activity change is -5.65% [at 6.97 µM, active compounds read high]. The cytotoxicity increase in experiment [8] was -13.5% [at 6.97 µM]; in experiment [9], -18.2% [at 6.97 µM]; in experiment [10] it was -7.47% [at 6.97 µM]; in experiment [7], -16.4% [at 6.97 µM]. Further, in experiment [3], the activity change, negative = cytotoxic is 9.18% [at 6.97 µM]. For the same compound, in experiment [5], the activity change, negative = cytotoxicity was -5.88% [at 6.97 µM]. In addition, the cytotoxicity in experiment [6] was -6.72% [at 6.97 µM].

Take `CCOC(=O)[C@H](C)O`: the max response in [1] is 7.55%. In addition, the Potency result in [2], in experiment [8], in experiment [3], in experiment [9], in [5] and in experiment [10] was “inactive” throughout. In addition, the Potency entry in experiment [6] and in [7] was “inactive” in each case.

For `c1ccc(C[P+](c2ccccc2)(c2ccccc2)c2ccccc2)cc1`, the Potency in [1] is 1.38 µM (active); in [9] it was 19.5 µM (active); in experiment [7] it was 21.9 µM (active). Further, the Potency result in [2], in [8], in experiment [3] and in experiment [5] was “inactive” each time.

Turning to `COCCC(=O)OC`, the max response in [1] was 1.08%. In addition, the Potency entry in [2], in experiment [8], in [3], in [9], in experiment [5] and in experiment [10] was “inactive” in each case. For the same compound, in experiment [7], the Potency entry was “inactive”.

Regarding `ClC(c1ccccc1)(c1ccccc1)c1ccccc1`, the max response in experiment [1] is -24.6%. In addition, the Potency entry in experiment [2], in [8], in [3], in experiment [9], in [5] and in [6] was “inactive” each time. Besides, the Potency entry in [7] was “inactive”.

For the compound `c1ccc2cc3c4ccccc4c4ccccc4c3cc2c1`, the max response in [1] is -2.98%. Further, the Potency result in experiment [2], in [8], in experiment [3] and in experiment [5] was “inactive” each time. In addition, the Potency in experiment [9] and in experiment [7] was 13.9 µM (active) in each case.

Turning to `COc1c(Br)cc(Br)c(C)c1Br`, in experiment [1], the max response is 1.46%. Also, the Potency result in [2], in experiment [3], in experiment [5], in [10] and in experiment [6] was “inactive” throughout.

As for `O=c1cc[nH]cc1`, the max response in experiment [1] was 1.32%. Also, the Potency result in [2], in experiment [8], in experiment [3], in experiment [9], in experiment [5] and in [6] was “inactive” in each case. For the same compound, the Potency result in experiment [7] is “inactive”.

As to `CCOc1ccc([N+](=O)[O-])cc1`, the Potency was 49.7 µM (active) in experiment [1], 44.3 µM (active) in experiment [2] and 44.3 µM (active) in experiment [10]. Further, the Potency result in experiment [3] and in experiment [5] was “inactive” each time.

Consider `C/C(=C\c1ccc(C(=O)O)cc1)c1ccc2c(c1)C(C)(C)CCC2(C)C`, for which the max response in experiment [1] was -17.3%. The Potency result in experiment [2], in experiment [8], in [3], in [9], in [5] and in [6] was “inactive” each time. Besides, the Potency result in experiment [7] is “inactive”.

As to `O=C(Nc1ccc([N+](=O)[O-])cc1)Nc1ccc([N+](=O)[O-])cc1` (tested in a mixture with another compound), the Potency in experiment [1] was 4.77 µM (active); in experiment [9], 21.3 µM (active); in [7] it was 21.3 µM (active). Moreover, the Potency result in experiment [2], in experiment [8], in experiment [3], in [5] and in experiment [10] was “inactive” throughout.

For `CC(C)=CCC[C@H](C)CC=O`, the max response in experiment [1] was 11.6%. The Potency entry in experiment [8], in experiment [3], in [4], in experiment [9], in experiment [5] and in experiment [6] was “inactive” in each case. For the same compound, the Potency result in [7] was “inactive”.

For the compound `Oc1cccc2c(O)cccc12`, the max response in experiment [1] was 3.51%. The Potency result in experiment [8], in [3], in experiment [9], in experiment [5], in [10] and in [7] was “inactive” each time.

For `CCCCCCCCc1ccc(Nc2ccc(CCCCCCCC)cc2)cc1`, the max response in experiment [1] is -0.6%. Besides, the Potency result in experiment [8], in experiment [3], in experiment [4], in experiment [9], in [5] and in [7] was “inactive” in each case.

With `CN(C[C@@H](CC[N+]12CCC(C3CCCCC3)(CC1)CC2)c1ccc(Cl)c(Cl)c1)C(=O)c1cc(C(F)(F)F)cc(C(F)(F)F)c1`, the Potency in experiment [1] was 2.19 µM (active); in experiment [8], 24.5 µM (active); in [3], 24.5 µM (active); in [9], 24.5 µM (active); in experiment [10], 34.7 µM (active); in experiment [7], 24.5 µM (active). Also, the Potency result in experiment [5] and in experiment [6] was “inactive” throughout.

For `CC(C=O)c1ccccc1` (stereo not drawn), the max response in [1] was -16.6%. For the same compound, the Potency entry in experiment [8], in [3], in experiment [9], in [5], in experiment [10] and in experiment [7] was “inactive” each time.

Take `CC/C(=C(/c1ccc(O)cc1)c1ccc(OCCN(C)C)cc1)c1ccccc1`: the Potency in [1] was 8.12 µM (active); in [8] it was 25.7 µM (active); in [3], 14.4 µM (active); in experiment [9], 12.9 µM (active); in experiment [10] it was 22.9 µM (active); in experiment [7], 14.4 µM (active). In addition, the Potency entry in experiment [5] and in experiment [6] was “inactive” throughout.

As for `O=C(c1ccccc1)c1ccc(Cl)cc1`, the max response in [1] is 0.405%. Further, the Potency entry in experiment [8], in experiment [3], in experiment [9], in experiment [5], in experiment [10] and in experiment [6] was “inactive” throughout. Also, the Potency result in experiment [7] was “inactive”.
